Peg3 prom inh-1 = reduces Peg3 promoter-driven luciferase expression in HeLa; hit rate 1.7% among 360,000; inhibition, % at 20 µM; AID 588405; HeLa PEG-Prom luciferase reporter, luminescence, overnight;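 active = inhibition of at least 50% at 20 µM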
KKLEB cytotox = reduces viability of KKLEB cystic fibrosis airway cells; AID 602141; activity change (cytotoxicity), % at 5 µM; hit rate 0.36% among 360,000; KKLEB CF airway cells viability, ATPlite luminescence, overnight; hits give low values; cells stimulated with P. aeruginosa culture filtrate;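 active = corrected activity change at or below -50% at 5 µM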
Mdm2 MdmX PPI = human Mdm2/MdmX binding inhibition; O15151+Q00987; SaOS-2 split-luciferase Mdm2/MdmX complementation, luminescence; inhibition, % at 8 µM; hit rate 3% among 330,000; AID 485346;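 active = inhibition of at least 50% at 8 µM in the primary screen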
HIF-2a block = HIF-2a inhibition; inhibition, % at 18.8 µM; 786-0 RCC cells HIF-2a reporter, luciferase luminescence, overnight; hit rate 0.72% among 360,000;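 active = inhibition of the luminescence signal of 40% or more relative to plate controls, in a single-dose primary screen at 18.75 µM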
CF NFkB inh = blocks PAF-induced NF-kB reporter in cystic fibrosis cells; KKLEB NF-kB-GFP reporter, GFP fluorescence overnight; inhibition, % at 5 µM; hit rate 0.86% among 360,000; AID 588850;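 active = at least 50% inhibition at 5 µM, scaled per plate between neutral and stimulator controls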;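 also: PAF is a Pseudomonas aeruginosa culture filtrate used as stimulus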
ABHD5-PLIN5 inh = ABHD5-PLIN5 protein interaction inhibition. inhibition, % at 4 µM. Split G. princeps luciferase complementation, luminescence, 4 h. hit rate 0.78% among 360,000. Q00G26+Q8WTS1;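 active = inhibition above the mean inhibition across every tested compound plus 3 SD, cut at about 22% in these data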
Target sequence (Q00G26 whole entry, looked up): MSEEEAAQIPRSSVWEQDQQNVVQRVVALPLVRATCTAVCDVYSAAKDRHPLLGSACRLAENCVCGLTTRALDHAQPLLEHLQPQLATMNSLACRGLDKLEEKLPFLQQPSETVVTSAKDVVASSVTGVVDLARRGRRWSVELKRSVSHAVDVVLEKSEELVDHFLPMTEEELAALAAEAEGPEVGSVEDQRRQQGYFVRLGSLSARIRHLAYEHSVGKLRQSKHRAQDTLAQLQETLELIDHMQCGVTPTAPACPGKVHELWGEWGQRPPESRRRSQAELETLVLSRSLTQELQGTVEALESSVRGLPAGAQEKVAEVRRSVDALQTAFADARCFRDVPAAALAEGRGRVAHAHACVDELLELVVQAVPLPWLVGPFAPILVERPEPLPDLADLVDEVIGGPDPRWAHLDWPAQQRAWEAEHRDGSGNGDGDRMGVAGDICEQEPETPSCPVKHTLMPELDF
Target sequence (Q8WTS1 whole entry, looked up): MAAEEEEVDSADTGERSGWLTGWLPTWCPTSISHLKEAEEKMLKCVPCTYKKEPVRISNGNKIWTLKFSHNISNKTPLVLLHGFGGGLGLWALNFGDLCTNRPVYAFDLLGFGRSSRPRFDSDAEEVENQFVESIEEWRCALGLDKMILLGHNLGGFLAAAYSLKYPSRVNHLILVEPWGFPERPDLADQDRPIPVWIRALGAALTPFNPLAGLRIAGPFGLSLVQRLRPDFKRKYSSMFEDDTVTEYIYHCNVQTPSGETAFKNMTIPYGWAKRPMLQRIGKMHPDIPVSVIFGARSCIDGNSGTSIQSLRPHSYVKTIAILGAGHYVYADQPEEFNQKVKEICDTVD
Mdm2 MdmX conf-1 = confirmation of human Mdm2/MdmX interaction inhibitors. shares compounds with Mdm2 MdmX PPI. Mdm2-MdmX binding, luminescent assay. inhibition, % at 8 µM. hit rate 55% among 10,000. AID 489028
Full FLuc ctr = full-length luciferase inhibition in Mdm2/MdmX counter-screen; AID 504607; shares compounds with Mdm2 MdmX PPI; inhibition, % at 8 µM; SaOS-2 full-length luciferase counterscreen, luminescence; hit rate 77% among 6,200;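 active = mean inhibition at 8 µM reaching about 37%, which flags the compound as non-specific, limit read from the data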;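 also: p53-null SaOS-2 cells with luciferase driven by a doxycycline-inducible promoter; compound on cells about two nights before reading with doxycycline added after day one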
Peg3 prom inh-2 = Peg3 promoter inhibition confirmation; shares compounds with Peg3 prom inh-1; HeLa PEG-Prom luciferase reporter, luminescence, overnight; inhibition, % at 20 µM; hit rate 84% among 1,300;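 active = at 20 µM dose, 40% or more inhibition averaged across four replicates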
CF NFkB inh conf = CF NF-kB inhibition confirmation, single concentration | shares compounds with CF NFkB inh | KKLEB CF airway cells, PAF-induced NF-kB-GFP fluorescence, overnight | inhibition, % at 5 µM | hit rate 64% among 1,300;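 also: stimulus PAF is a Pseudomonas aeruginosa filtrate and not platelet activating factor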
Mdm2 MdmX conf-2 = Mdm2/MdmX (human) interaction inhibition, confirmed | shares compounds with HIF-2a block | SaOS-2 split-luciferase Mdm2/MdmX complementation, luminescence | inhibition, % at 8 µM | hit rate 99% among 740 | AID 504601;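 active = mean inhibition of the luminescence signal across two replicates at or above 26 percent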
HIF-2a conf = confirmation of HIF-2a inhibitors; shares compounds with HIF-2a block; 786-0 RCC cells, HIF-2a luciferase reporter luminescence, overnight; inhibition, % at 18.8 µM; hit rate 56% among 1,800;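 active = mean inhibition across four replicates of at least 40 percent at the single tested concentration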
HIF-1a counter = counter-screen for HIF-2a inhibitors: HIF-1a inhibition in MiaPaCa-2 cells. inhibition, % at 18.8 µM. MiaPaCa-2 HIF-1a luciferase reporter, desferoxamine, overnight. hit rate 72% among 1,800. shares compounds with HIF-2a block. AID 651589;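 active = mean inhibition of the reporter signal across four replicates at the single tested dose of 50% or more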
A number is an active result; - = inactive; . = not tested or not shown. An excerpt weighted towards active compounds, which were near 4.6% of everything screened. Rule as the data show it, unless noted: active = inhibition above about 40%; inactive = the rest.

SMILES | Peg3 prom inh-1 | KKLEB cytotox | Mdm2 MdmX PPI | HIF-2a block | CF NFkB inh | ABHD5-PLIN5 inh | Mdm2 MdmX conf-1 | Full FLuc ctr | Peg3 prom inh-2 | HIF-2a conf | HIF-1a counter | others
COC(=O)c1cc(=O)n(Cc2ccc(OC)c(OC)c2)c(=Nc2ccc(F)cc2)s1 | 81 | - | 76 | 70 | 54 | - | - | 98 | . | 68 | 102 | CF NFkB inh conf=-
CCCCCCCCN1C(=O)[C@H](CC(=O)NCCCN2CCCC2=O)C[C@@]2(C(=O)OC)CCCCC=C12 | . | . | . | - | . | - | . | . | . | . | .
O=C(NCc1ccco1)c1ccccc1NS(=O)(=O)c1ccc(Cl)s1 | - | - | - | - | - | - | . | . | . | . | .
CCOc1ccc(-n2c(C)c(C(C)=O)c3cc(OC(C)=O)ccc32)cc1 | - | - | 76 | - | 76 | - | 80 | 53 | . | . | . | CF NFkB inh conf=87;Mdm2 MdmX conf-2=89
COc1ccc(-n2c(C)c(C(C)=O)c3cc(O)ccc32)cc1 | - | - | 93 | - | 69 | - | 83 | 54 | . | . | . | CF NFkB inh conf=86;Mdm2 MdmX conf-2=87
Cn1c2c(c(=O)n(C)c1=O)C(C(F)(F)F)(C(F)(F)F)N=C(c1ccc(Cl)cc1)N2 | - | - | 94 | - | 67 | - | 90 | 52 | . | . | . | Mdm2 MdmX conf-2=97
CCOC(=O)c1c(NC(=O)/C=C/C(=O)O)sc(C)c1-c1ccc(F)cc1 | - | - | - | - | - | - | . | . | . | . | .
O=C(c1ccc(Cl)c(Cl)c1)N1CCC(=O)N([C@H](COCc2cccc(C(F)(F)F)c2)Cc2ccccc2)CC1 | . | . | . | - | . | - | . | . | . | . | .
Cc1ccc(S(=O)(=O)N2CCC(C(=O)Nc3nnc(C4CCCC4)s3)CC2)cc1 | - | - | - | - | - | - | . | . | . | . | .
CCCNC(=O)COC(=O)c1ccccc1C(=O)c1ccc(Cl)c([N+](=O)[O-])c1 | 106 | - | 98 | 83 | 101 | - | 88 | 52 | 99 | 42 | 104 | CF NFkB inh conf=109;Mdm2 MdmX conf-2=103
Cc1ccc(S(=O)(=O)N2c3ccccc3-c3c(ssc3=S)C2(C)C)cc1 | - | - | - | - | - | - | . | . | . | . | .
Cc1cc(C(=O)COC(=O)c2ccc3c(c2)OCO3)c(C)n1Cc1cccs1 | - | - | - | - | - | - | . | . | . | . | .
CCOc1ccc2nc(N/C(N)=N/C(=S)Nc3ccc(C)c(C)c3)nc(C)c2c1 | - | - | - | - | - | - | . | . | . | . | .
CN1CCN(C2=Nc3cc(F)ccc3Cc3ccccc32)CC1 | . | . | - | . | . | . | . | . | . | . | .
CNC[C@@H](CC1CCCCC1)NC[C@H](CC(C)C)NCCc1cccc(C(F)(F)F)c1 | 99 | -72 | 99 | - | - | - | 100 | 50 | . | . | . | Mdm2 MdmX conf-2=103
COc1ccc(CN(C)C(=O)CCNS(=O)(=O)c2ccccc2)c(OC)c1 | - | - | . | - | - | - | . | . | . | . | .
CC(C)N1CCc2c(sc(NC(=O)c3ccc([N+](=O)[O-])o3)c2C(N)=O)C1 | 104 | - | 89 | 90 | 79 | - | 94 | - | . | 79 | 103
Cc1nc2c(c(=O)c3ccccc3n2C)c(=O)n1C1CCCCCC1 | - | - | - | - | - | - | . | . | . | . | .
COc1ccc(C(=O)O/N=C(\N)Cc2ccc(Cl)c(Cl)c2)cc1OC | 104 | - | 101 | 88 | - | - | 100 | - | . | - | -
COc1ccc(OCc2cccc(C(=O)Nn3cc([N+](=O)[O-])cn3)c2)cc1 | - | - | 78.5 | 62.5 | - | - | 71.5 | - | . | 84.1 | -
Cc1nc(SC(C)C(=O)NCC2CCCO2)c2cc(-c3ccccc3)sc2n1 (stereo not drawn) | - | - | 97.3 | - | - | - | 95.9 | 54.8 | . | . | . | Mdm2 MdmX conf-2=101.0
Cc1ccc(C2CC(c3cccs3)=NN2C(=O)CCl)cc1 (stereo not drawn) | - | -60.6 | 100.3 | - | 77.0 | - | 96.3 | 52.8 | . | . | . | Mdm2 MdmX conf-2=102.5
O=C1c2ccccc2[C@@H]2C[C@@H](O)[C@H](Nc3cccc(C(F)(F)F)c3)CCN12 | - | - | - | - | - | - | . | . | . | . | .
COc1ccc(-c2noc(CNS(=O)(=O)c3ccc(NC(C)=O)cc3)n2)cc1 | - | - | - | - | - | - | . | . | . | . | .
Clc1ccc(CN(Cc2ccccc2)C(c2cccs2)c2nnnn2C2CCCC2)cc1 (stereo not drawn) | - | - | - | - | - | - | . | . | . | . | .
SMILES | Peg3 prom inh-1 | KKLEB cytotox | Mdm2 MdmX PPI | HIF-2a block | CF NFkB inh | ABHD5-PLIN5 inh | Mdm2 MdmX conf-1 | Full FLuc ctr | Peg3 prom inh-2 | HIF-2a conf | HIF-1a counter | others
CC(=O)Nc1ccc(C=NNc2nnc(NN=Cc3ccc(NC(C)=O)cc3)c3ccccc23)cc1 | - | - | . | - | - | - | . | . | . | . | .
Cc1ncc(CO)c2cc(C(=O)Nc3cccc(F)c3)c(=Nc3cccc(C(N)=O)c3)oc12 | - | - | - | - | - | - | . | . | . | . | .
COc1ccc2cc3c(N)nn(C(=O)Cc4ccccc4OC)c3nc2c1 | - | - | 72 | 36 | 54 | - | 67 | 62 | . | - | 89 | CF NFkB inh conf=68
COc1cc(/C=C/C(=O)c2ccc3c(c2)OCO3)cc(OC)c1OC | - | - | 91 | 44 | - | - | 60 | 38 | . | - | 103
NCCCNc1nc(N)c([N+](=O)[O-])c(NC2CCCCC2)n1 | 67 | - | 73 | 48 | - | - | 70 | 56 | 80 | - | 99
CCc1nc2c(OCc3ccc(Cl)cc3)cccn2c1N(C=O)Cc1ccc(OC)cc1 | - | - | . | - | - | - | . | . | . | . | .
COc1cc(NS(C)(=O)=O)ccc1Nc1c2ccccc2nc2ccccc12 | 102 | - | 89 | 55 | - | - | 73 | 59 | 93 | . | . | Mdm2 MdmX conf-2=98

Source: PubChem (several laboratories)
